# FBW7 act = FBW7 E3 ligase activators, primary screen, biochemical, AlphaScreen, human; F-box/WD repeat-containing protein 7 (Homo sapiens), Q969H0; AlphaScreen FBW7–phospho-cyclin E peptide binding, activator screen; normalized activity (activation), % at 26.1 µM; hit rate 0.13% among 650,000; in the data active = normalized activity above about 1.9%;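 also: purified mutant Fbw7 with reduced substrate affinity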
# Target sequence (Q969H0 whole entry, looked up): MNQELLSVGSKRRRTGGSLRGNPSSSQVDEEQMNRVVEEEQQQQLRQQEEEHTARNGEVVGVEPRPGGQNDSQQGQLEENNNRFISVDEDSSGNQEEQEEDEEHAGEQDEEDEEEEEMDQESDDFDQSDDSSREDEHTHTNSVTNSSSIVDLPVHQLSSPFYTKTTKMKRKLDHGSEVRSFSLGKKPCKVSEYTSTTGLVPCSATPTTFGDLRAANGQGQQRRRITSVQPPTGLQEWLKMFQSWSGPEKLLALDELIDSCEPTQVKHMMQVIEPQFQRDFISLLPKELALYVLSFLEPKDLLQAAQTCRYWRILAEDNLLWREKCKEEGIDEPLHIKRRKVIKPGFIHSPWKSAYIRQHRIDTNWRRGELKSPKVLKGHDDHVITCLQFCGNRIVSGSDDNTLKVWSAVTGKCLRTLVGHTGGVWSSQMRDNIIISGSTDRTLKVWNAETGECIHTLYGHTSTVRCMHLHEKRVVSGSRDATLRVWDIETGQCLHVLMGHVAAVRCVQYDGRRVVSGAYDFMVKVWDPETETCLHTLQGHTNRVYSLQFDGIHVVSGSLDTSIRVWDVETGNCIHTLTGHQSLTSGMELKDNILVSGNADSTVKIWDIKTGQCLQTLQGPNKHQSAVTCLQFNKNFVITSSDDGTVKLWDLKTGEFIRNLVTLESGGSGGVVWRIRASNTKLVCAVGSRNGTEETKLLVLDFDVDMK
# MITF inh = MITF inhibitors, primary screen, biochemical, AlphaScreen, human | Microphthalmia-associated transcription factor (Homo sapiens), O75030 | AlphaScreen MITF homodimerization, bead proximity signal | inhibition, % at 2.6 µM | hit rate 0.91% among 650,000 | AID 1259374, 2018; in the data active = inhibition above about 50%;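 also: 0% = vehicle wells with protein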
# TEAD-YAP inh = TEAD-YAP interaction inhibition, primary screen, TEAD-YAP interaction inhibitor project, luminescence, HEK-TIYL cells; TEAD-Gal4/YAP UAS-luciferase luminescence; inhibition, % at 9.12 µM; hit rate 1.4% among 640,000; in the data active = inhibition above about 32%;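 also: 0% = median of test compound wells and 100% = reference inhibitor wells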
# GPR151 ag = activators of human GPR151, primary screen, cell-based, PathHunter beta-arrestin, luminescence; PathHunter beta-arrestin GPR151 cells; activation, % at 11.2 µM; hit rate 1% among 650,000; AID 1508602, 2020; in the data active = activation above about 4.9%;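 also: 0% = median of compound wells and 100% = cells with positive control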
# * hit, by the source's call. In the library only some 3.5% were active in any assay of this set; here they are far more common.
SMILES,FBW7 act,MITF inh,TEAD-YAP inh,GPR151 ag
N/C(=N\OC(=O)/C=C/c1ccc(Br)cc1)c1ccccn1,0,6,39*,-2
COc1ccc(C)cc1NC(=O)CCSCCC(=O)Nc1cc(C)ccc1OC,0,1,33*,1
COc1cc(C(=O)N/N=C/c2ccc(O)cc2O)cc(OC)c1OC,0,52*,55*,0
COc1ccc2nc(N3CCC(NCC(C)C)CC3)nc(C)c2c1,0,-35,-5,-2
COc1ccc(S(=O)(=O)N2CC(O)C[C@H]2C(=O)OCC(=O)N2CCCCC2)cc1 (stereo partly specified),0,-4,4,0
O=C(CCNS(=O)(=O)c1ccc2nc(-c3ccccc3)[nH]c2c1)NC1CCCC1,0,3,-3,1
O=C(NCCCN1CCCC1=O)c1cc(COc2ccc3ncccc3c2)on1,0,-10,37*,1
CCN(CC)C(=O)C1CCCN(c2nc(N)c3ncn(-c4ccccc4)c3n2)C1 (stereo unspecified),0,-13,46*,-2
Cc1cnc(Nc2cccc(N(C)C)c2)nc1Nc1ccccc1,0,13,46*,1
Cc1cc(N2CCCC2)nc(Nc2ccc(NS(=O)(=O)c3cccc(F)c3)cc2)n1,0,-3,54*,-1
O=C(CCCNC(=O)OCc1ccccc1)OCN1C(=O)c2ccccc2C1=O,0,-4,4,1
COc1ccc(N=Cc2ccc(OC(C)=O)c(OC)c2)cc1,0,10,8,0
COc1ccc(C)cc1S(=O)(=O)N1CCN(c2ccc(-c3ccncc3)nn2)CC1,0,8,1,-2
Cc1ccc(CSc2nc3c(sc(=S)n3Cc3ccco3)c(=O)n2-c2ccc(F)cc2)cc1,0,11,3,-2
COc1ccc(C2C=C(c3ccc(Cl)cc3)Nc3ncnn32)cc1OC (stereo unspecified),0,21,4,1
O=C(NCc1cccc(F)c1)C1CC2CCCN2C12C(=O)Nc1ccccc12 (stereo unspecified),0,3,7,4
FC(F)(F)c1cccc(NCc2cn3ccccc3n2)c1,0,1,-24,0
CCOC(=O)c1c(NC(=O)c2ccc(S(=O)(=O)N3CCC(C)CC3)cc2)sc2c1CCN(C(C)C)C2,0,2,2,-1
CC1=NN(c2ccc(Br)cc2)C(=O)/C1=C\c1ccc(-c2c(Br)cc([N+](=O)[O-])cc2Br)o1,0,14,-2,-1
O=C(Nc1ccc2c(c1)OCCO2)c1ccc(F)cc1,0,-15,43*,-6
COc1ccc(CN2C(=O)C(=O)c3cc(Br)ccc32)cc1,0,2,64*,1
O=Cc1ccccc1OCC(=O)Nc1ccccc1,1,15,32*,-3
N[C@H](Cc1cccc(C(F)(F)F)c1)c1nc2ccc(-c3cn[nH]c3)cc2c(=O)[nH]1,-1,4,19,-2
COc1ccc(OS(=O)(=O)c2cc(OC)ccc2OC)cc1,0,-2,50*,-1
CCC1CN(CC(=O)NCC2CCOCC2)Cc2ccc(Cl)cc2O1 (stereo unspecified),1,7,0,-1
SMILES,FBW7 act,MITF inh,TEAD-YAP inh,GPR151 ag
COC(=O)CCCC(=O)N1CCCC(C(=O)Nc2ccc(-c3cscn3)cc2)C1 (stereo unspecified),0,-3,-10,2
CC1(C)CC(=O)C(C(c2cccs2)C2C(=O)CC(C)(C)CC2=O)C(=O)C1,0,2,-1,1
CCOc1ccc2ccccc2c1/C=N/NC(N)=S,0,-17,40*,-1
Cc1cc(NC(=O)c2noc3c2CCCCC3)n(-c2ccccc2)n1,0,2,-2,-1
Cc1cccc(NC(=O)C2COc3ccccc3O2)n1 (stereo unspecified),0,7,-30,1
Cc1nn(-c2ccc(F)cc2)c2sc(C(=O)NCc3ccc(S(N)(=O)=O)cc3)cc12,0,-1,40*,0
O=C(COc1ccc(Cl)cc1Br)Nc1nccs1,0,-2,89*,-8
N#CCCN(C(=O)CCl)c1cccc(Cl)c1,0,3,74*,0
O=C(NCC1CCN(C(=O)c2ccc(F)cc2)CC1)c1ccc(F)cc1,0,-4,5,1
O=c1/c(=C/c2ccc(O)c(Cl)c2)sc2nc3ccccc3n12,0,-12,53*,-1
CCOc1ccc(S(=O)(=O)NCc2ccccc2)c2ccccc12,0,-4,5,-1
CCN(CC)c1cc(-c2ccccn2)nc(-c2ccccn2)n1,-1,113*,86*,1
NC(=O)c1ccc(NC(=O)CN2C(=O)NC3(CCCc4ccccc43)C2=O)cc1 (stereo unspecified),0,-2,5,0
COc1ccc2occ(C(=O)c3oc4ccccc4c3N)c2c1,0,-2,32*,-5
Cc1cccc(C)c1N1C(=O)CC(N2CCN(Cc3ccccc3)CC2)C1=O (stereo unspecified),0,-7,6,-1
Cc1cc(NC2CCCCC2)nc(NCc2ccccc2)n1,0,-9,43*,0
CC1=C(C#N)C(c2cccnc2)C2=C(N1)c1ccccc1C2=O (stereo unspecified),0,-7,56*,0
N#Cc1c(NC(=O)Cc2ccc(S(=O)(=O)N3CCCCC3)s2)sc2c1CCCC2,0,4,-7,-1
CCN(CC)c1ccc(Nc2ncnc3ccc(Br)cc23)cc1,0,4,7,0
COCCCNc1ncnc2c1cnn2-c1ccccc1,0,10,43*,-1
CCN(CC)c1cc(-c2ccccn2)nc(-c2ccccc2)n1,0,-9,6,-2
O=C(CN1Cc2ccccc2OC(c2ccccc2F)C1)NC1CCC(O)CC1 (stereo unspecified),0,-5,-5,-1
O=C(NCc1cccc(C(F)(F)F)c1)C1CCN(c2ccc(Nc3ccccc3)nn2)CC1,0,1,-1,1
COC(CNC(=O)CCn1c(=S)[nH]c2cc3c(cc2c1=O)OCO3)OC,1,15,5,0
O=C1CC(C23CC4CC(CC(C4)C2)C3)=NN1c1ccccc1,0,15,33*,2
CCOCCCNC1CCN(c2nc(C)c3cc(C)ccc3n2)CC1,0,-21,49*,0
CCOc1ccc(S(=O)(=O)N2CC(=O)Nc3ccccc32)cc1,0,2,42*,2
Cc1ccccc1NC(=O)Cn1c(C)cc(=O)c2ccccc21,0,5,39*,1

# Screening results: PubChem BioAssay, The Scripps Research Institute Molecular Screening Center
